Among the data in the supplement of paper PMC6555819 are PBM binding z-score values, retold here.

The test system of the assay is VDR:RXRa (NR concentration 270 nM, RXRa partner concentration 90 nM). Put plainly: PBM binding z-score (relative to random genomic background probes); higher = stronger binding; sequences stand for … in GC…GCGATTGACAGCGTAGAATGAAGG
On the procedure: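 Protein-binding microarray (Agilent 4x180K custom design, double-stranded 60-nt probes: 5' GC cap, 34-nt variable region, 24-nt constant primer region; full probe sequence given). Purified or IVT nuclear receptor:RXRα heterodimers (3:1 NR:RXRα, mostly 270:90 nM) or homodimers were incubated for 1 h in PBS with 2% milk and no ligand, then detected with Alexa488 antibodies. Fluorescence from o1-orientation probes (~5 replicates averaged) was converted to z-scores against 500 random hg19 background probes. Variable regions are seed direct-repeat (DR0–DR5) sites, all their single-nucleotide variants and half-site ablations.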
Turning to CCTACTGGGCAAAAAAGGTCATTGATGCCGATAA, the PBM binding z-score came to 4.36.
Then ATATGTAGGTTATGGTCATTCAGAAAGTAGGGAA, with 0.871; and CCAGAAAGGTGAAAGGTAACTCAGTCTGGTACGC, with 1.81.
The sequence CCGAGTAGGTTACGAGGGGGCATTCCGTGCGAAT registered a PBM binding z-score of 4.84.
The sequence CATACAGGGTCCGCTAGGCCAGAGTAGGGACGGC had a PBM binding z-score of -0.537.
Turning to GCTGCTAGGTCAACTGAAGGTCAGCTAAAGCTCG, the PBM binding z-score came to 4.15.
Turning to ATACCAAGGTGATCGTGAGTTCGTTGATACTAAC, the PBM binding z-score stood at 4.08.
On to CGAATTAGGTCAAAGGACAGTGAAAGGCGACGTA, for which the PBM binding z-score amounted to 1.65.
In turn, AGAATGGGGTTATTAAGATCAGGGAATTGCGGTC registered a PBM binding z-score of 4.05.
TCTTGTTGATCAAAGGTTAAGAAAGCCGAAGCCT registered a PBM binding z-score of 1.56.
For CGTCCAAGGTCATGGGAGGTCAGTGAAGACAGAT the value was 7.07; for ATGTGTAGGTTAGGGTCATTCAGAAAGTAGGGAA, 4.65.
For the sequence AGTCAAAGTTCAGGACGAGATAACGTAAAGCACG, the PBM binding z-score turned out to be 2.19.
Then ATCGAAAGGTCGCAGGTGAGTATACCCACCCGAA, with 3.2; and TATACAGGATCAAAGGCCAGAGTACGAATGTCGA, with 0.61.
Sequence ATATGGAGGTTAGGGTCATTCAGAAAGTAGGGAA returned a PBM binding z-score of 4.64.
Take CCTACTGGGCCAAGGTCATTGCTCAGTCAAAGCA: the PBM binding z-score turned out to be 3.19.
Regarding CGGACTAGGTCAAAGGACAGTGAAAGGCGACGTA, the PBM binding z-score came to 1.16.
For the sequence TTATCAAGGTGAAAGGTCGTTGATGCACGCCTTG, the PBM binding z-score is 3.29.
CGAACTAGTTCACCAGGACAGTGAAGAGGTTGGA came in with a PBM binding z-score of 0.879.
Turning to CGAACTAAGTCAAAGGACAGTGAAAGGCGACGTA, the PBM binding z-score was -0.259.
The sequence CGAACTAGGTCACTAGGACAGTGAAGAGGTTGGA had a PBM binding z-score of 1.18.
Then CGAACTAGGTCAACAGGACAGTGAAGAGGTTGGA, with 1.53; and AGTCAAAGTTCATCAAGGTAACGTAAGATATGCT, with 5.55; and CGTCAAAGTTCAAGGTAAAGTAACAGAAAGCAGC, with 3.4.
Then TCGAGTAGCTTACGGGGGCATTCAGGGATGAAGA, with 2.45; and CCGAGTAGGTTACGAGGGGGCATTCTGTGCGAAT, with 4.89.
For TCGAGTAGGTTACGGAGGCATTCAGGGATGAAGA the value was 0.176; for ATCGAAAGGTCGAAAGTGAGTATACCCACCCGAA, 2.18; for ATATGTAGGATAGGGTCATTCAGAAAGTAGGGAA, 3.79.
Regarding TAGCCTAGCTCATTCAGGGGCCAGTATAGAAAGC, the PBM binding z-score is -0.541.
Turning to CATACAGGGACAGCTAGGCCAGAGTAGGGACGGC, the PBM binding z-score was -0.582.
For AGTCAAAGTTCATCTTGGTAACGTAAGATATGCT the value was 4.41; for GCTTACGGGTCAAAGGTTATAGTATGAATAGAAT, 5.76.
The sequence TCTCGGAGGACACGAAAAGTCAGAGCTCGACATC had a PBM binding z-score of -0.0283.
For the sequence CTCGAAAGGTCGTGCTCAGGTGAGTACACCAAAC, the PBM binding z-score turned out to be 3.6.
Consider CAAAGTAGGTCACGAAAGGTCAAAGTCGAATGAC, for which the PBM binding z-score was found to be 6.82.
AGAATGAGGTTATACGTAGGTCAGGGAAGAAAGT displayed a PBM binding z-score of 3.34.
Then GCTTACGGGTCAAAAGTTATAGCATGAATAGAAT, with 2.93; and TAGCCTAGGTCATTCAGGGGCCAGTATGGAAAGC, with 3.13.
